Among the data in PubChem BioAssay (Tox21) are Potency and outcome values, retold here.

“And” between values parts separate entries of the source, which are not always exact repeats. Identical values can stand only once. A structure can be active in one record and inactive in another. The source made the active and inactive calls. Unless noted, the call rests on the fitted dose curve; in most records, active means well fitted curve in the direction sought with a large enough effect in the repeat runs; inconclusive means weak or mixed curves; inactive means no such curve, though single readings can be large; an effect the other way counts as inactive or inconclusive.

Test [1] in a line: qHTS assay to identify small molecule antagonists of the thyroid receptor (TR) signaling pathway - cell viability counter screen (AID 743064). Further: nearly all actives have a fitted effect of over 50% in size. Further: potency means the concentration at half of the fitted maximal effect. The method in brief:
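Plate GH3.TRE-Luc cells; incubate 4 h at 37 °C; add compound, then T3 to 1 nM final; incubate 23.5 h; add CellTiter-Fluor; incubate 30 min at 37 °C, 5% CO2; read fluorescence.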
Background: Quantitative high-throughput screening tests each substance at several concentrations.

Test [2] in a line: qHTS assay to identify small molecule antagonists of the thyroid receptor (TR) signaling pathway (AID 743065). Further: nearly all actives have a fitted effect of over 55% in size. Further: potency means the concentration at half of the fitted maximal effect. The method in brief: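 Antagonism measured as loss of luciferase signal in GH3 cells stably carrying a TRE-luciferase reporter, co-treated with compound and T3 (1 nM final) for 23.5 h at 37 C. Viability was read in the same well by CellTiter-Fluor.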
Test [3] concerns thyroid hormone receptor (rat, GH3 cells). Kind of test: qHTS assay to identify small molecule agonists of the thyroid receptor (TR) signaling pathway (AID 743066; calls by dose curve).
Test [4] deals with Estrogen receptor (Homo sapiens) (UniProt P03372). Briefly: qHTS assay to identify small molecule antagonists of the estrogen receptor alpha (ER-alpha) signaling pathway (AID 743069; active means well fitted curve in the direction sought with a large enough effect in the signal ratio in the repeat runs, not every such curve was filed as active; inconclusive means weak or mixed curves, or effect the other way; inactive means no such curve, though single readings can be large or run the other way; the % refers to the signal ratio; further: potency means the concentration at half of the fitted maximal effect). The method in brief:
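Fluorescence intensity from a beta-lactamase FRET substrate served as the read-out. Cells: HEK293 with stably integrated ER-alpha-UAS-bla reporter. Agonist 17beta-estradiol was co-added with compounds; incubation 18 hr at 37C, substrate 2 hr at room temperature.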

Test [5] in a line: qHTS assay to identify small molecule antagonists of the estrogen receptor alpha (ER-alpha) signaling pathway - cell viability counter screen (AID 743074; calls by dose curve; further: nearly all actives have a fitted effect of over 45% in size; further: potency means the concentration at half of the fitted maximal effect).
In test [6] the target is Estrogen receptor (Homo sapiens) (UniProt P03372). Kind of test: qHTS assay to identify small molecule agonists of the estrogen receptor alpha (ER-alpha) signaling pathway (AID 743075; calls by dose curve; further: potency means the concentration at half of the fitted maximal effect).
For test [7] the target is unchanged. Kind of test: qHTS assay to identify small molecule agonists of the estrogen receptor alpha (ER-alpha) signaling pathway using the BG1 cell line (AID 743079). Further: nearly all actives have a fitted effect of over 20% in size.
Test [8] in a line: qHTS assay to identify small molecule antagonists of the estrogen receptor alpha (ER-alpha) signaling pathway using the BG1 cell line - cell viability counter screen (AID 743081).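 Further: compound given together with 17beta-estradiol as the ER stimulus; nearly all actives have a fitted effect of over 45% in size.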 Further: potency means the concentration at half of the fitted maximal effect.
Test [9] has as its target Aromatase (Homo sapiens) (UniProt P11511). Kind of test: qHTS assay to identify aromatase inhibitors (AID 743083). Further: nearly all actives have a fitted effect of over 55% in size. Further: potency means the concentration at half of the fitted maximal effect.
Test [10] can be described thus: qHTS assay to identify aromatase inhibitors - cell viability counter screen (AID 743084).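 Further: cells stimulated with testosterone during compound exposure; nearly all actives have a fitted effect of over 55% in size.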 Further: potency means the concentration at half of the fitted maximal effect.
Test [11] concerns the target Aryl hydrocarbon receptor (Homo sapiens) (UniProt P35869). Briefly: qHTS assay to identify small molecule that activate the aryl hydrocarbon receptor (AhR) signaling pathway (AID 743085). Further: nearly all actives have a fitted effect of over 15% in size. Further: potency means the concentration at half of the fitted maximal effect.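 On activation: HG2L7.5c1 human HepG2 liver cells with stably integrated DRE-driven firefly reporter; series mostly up to about 70 µM.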 Summed up: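 Steps: seed HepG2-AhR-luc cells; allow 5 h at 37C; pin-transfer test compound or vehicle; incubate 24 h at 37C; add viability dye (30 min, 37C) and read fluorescence; add luciferase substrate (30 min, RT) and read luminescence.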

Test [12] can be described thus: qHTS assay to identify small molecule that activate the aryl hydrocarbon receptor (AhR) signaling pathway - cell viability counter screen (AID 743086). Further: nearly all actives have a fitted effect of over 45% in size. Further: potency means the concentration at half of the fitted maximal effect. Summed up:
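Cytotoxicity counter screen: CellTiter-Fluor signal (30 min, 37 C) in 4000 HepG2 cells/well carrying the DRE-luciferase reporter, following 24 h compound exposure at 37 C.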

Test [13] in a line: qHTS assay for small molecule agonists of the antioxidant response element (ARE) signaling pathway (AID 743202; active means well fitted activation curve with a large enough effect in the signal ratio in the repeat runs, not every such curve was filed as active; inconclusive means weak or mixed curves, or effect the other way; inactive means no such curve, though single readings can be large or run the other way; the % refers to the signal ratio). Summed up:
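Beta-lactamase reporter activity, read as fluorescence intensity, reflects ARE/Nrf2 pathway induction in HepG2 cells after 16 h compound exposure at 37 C; substrate loading was 2 h at room temperature.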

Test [14] can be described thus: qHTS assay for small molecule agonists of the antioxidant response element (ARE) signaling pathway - cell viability counter screen (AID 743203; calls by dose curve; further: nearly all actives have a fitted effect of over 55% in size; further: potency means the concentration at half of the fitted maximal effect). The method in brief: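 ATP content via CellTiter-Glo luminescence served as the viability measure. Cells: ARE-bla HepG2, 2,000 per well. Exposure: 16 hrs, 37C/5% CO2.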
A short description of test [15]: qHTS assay for small molecule activators of the heat shock response signaling pathway - cell viability counter screen (AID 743209). Further: nearly all actives have a fitted effect of over 50% in size. Further: potency means the concentration at half of the fitted maximal effect. The method in brief: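 Compounds dissolved in DMSO were added to overnight-plated HSE-bla HeLa cells and left 5 h at 37 C. Cell viability was quantified by luminescence using CellTiter-Glo.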
Test [16] is described as follows: qHTS assay for small molecule activators of the heat shock response signaling pathway (AID 743210; active means well fitted activation curve with a large enough effect in the signal ratio in the repeat runs, with a control signal flat, not every such curve was filed as active; inconclusive means weak or mixed curves; the % refers to the signal ratio;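 further: HeLa cells with beta-lactamase reporter driven by heat shock elements; series mostly up to about 63 µM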). Summed up: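 Fluorescence from a cleaved B/G FRET substrate (2.5 h, room temp) reports HSE-driven beta-lactamase in HeLa cells treated 5 h at 37 C with DMSO-dissolved compounds.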
Test [17] in a line: qHTS assay to identify small molecule agonists of the peroxisome proliferator-activated receptor delta (PPARd) signaling pathway - cell viability counter screen (AID 743211). Further: nearly all actives have a fitted effect of over 55% in size. Further: potency means the concentration at half of the fitted maximal effect. Summed up:
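Viability of GeneBLAzer PPARd UAS-bla HEK293H cells was assessed after 17 h compound incubation at 37C, using CellTiter-Glo reagent added after the reporter read and luminescence recorded 30 min later.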

Test [18] concerns the target Peroxisome proliferator-activated receptor gamma (Homo sapiens) (UniProt P37231). Briefly: qHTS assay to identify small molecule agonists of the peroxisome proliferator-activated receptor gamma (PPARg) signaling pathway (AID 743094; active means well fitted activation curve with a large enough effect in the signal ratio in the repeat runs, not every such curve was filed as active; inconclusive means weak or mixed curves, or effect the other way; inactive means no such curve, though single readings can be large or run the other way; the % refers to the signal ratio). The method in brief: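 Agonism was assessed in a beta-lactamase reporter system, HEK293H cells with a stably integrated UAS-bla construct under PPARg control; the 17 h treatment at 37C preceded a 1 h room-temperature FRET substrate read.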

Test [19] can be described thus: qHTS assay to identify small molecule antagonists of the peroxisome proliferator-activated receptor gamma (PPARg) signaling pathway - cell viability counter screen (AID 743194). Further: nearly all actives have a fitted effect of over 55% in size. As to conditions: Potency: co-treated with 50 nM rosiglitazone unless noted. The method in brief:
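Viability was measured as CellTiter-Glo luminescence in GeneBLAzer PPARg UAS-bla HEK293H cells. These cells had been exposed 17 h at 37 C to compounds together with rosiglitazone at 50 nM final, with the beta-lactamase readout taken in the same wells.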

In test [20] the target is Peroxisome proliferator-activated receptor delta (Homo sapiens) (UniProt Q03181). Briefly: qHTS assay to identify small molecule agonists of the peroxisome proliferator-activated receptor delta (PPARd) signaling pathway (AID 743212; calls by dose curve). The method in brief:
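Steps: seed PPARd-bla HEK293H cells; incubate 5 h, 37 C, 5% CO2; add compounds in DMSO; incubate, 37 C; add LiveBLAzer B/G FRET substrate; hold 2 h at room temperature; measure fluorescence.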

Peroxisome proliferator-activated receptor delta (Homo sapiens), sequence (Q03181 whole entry, looked up): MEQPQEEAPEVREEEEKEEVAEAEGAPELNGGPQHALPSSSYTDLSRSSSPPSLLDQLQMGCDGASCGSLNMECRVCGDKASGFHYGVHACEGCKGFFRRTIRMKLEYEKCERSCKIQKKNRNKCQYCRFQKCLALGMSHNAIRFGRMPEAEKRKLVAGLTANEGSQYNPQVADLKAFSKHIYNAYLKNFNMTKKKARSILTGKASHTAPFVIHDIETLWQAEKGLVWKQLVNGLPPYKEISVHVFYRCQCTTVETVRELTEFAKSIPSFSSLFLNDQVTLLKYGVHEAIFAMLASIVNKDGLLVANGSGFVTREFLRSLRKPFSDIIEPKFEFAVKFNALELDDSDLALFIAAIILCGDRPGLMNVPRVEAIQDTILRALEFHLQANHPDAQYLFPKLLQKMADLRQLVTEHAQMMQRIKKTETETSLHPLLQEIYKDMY
Aromatase (Homo sapiens), sequence (P11511 whole entry, looked up): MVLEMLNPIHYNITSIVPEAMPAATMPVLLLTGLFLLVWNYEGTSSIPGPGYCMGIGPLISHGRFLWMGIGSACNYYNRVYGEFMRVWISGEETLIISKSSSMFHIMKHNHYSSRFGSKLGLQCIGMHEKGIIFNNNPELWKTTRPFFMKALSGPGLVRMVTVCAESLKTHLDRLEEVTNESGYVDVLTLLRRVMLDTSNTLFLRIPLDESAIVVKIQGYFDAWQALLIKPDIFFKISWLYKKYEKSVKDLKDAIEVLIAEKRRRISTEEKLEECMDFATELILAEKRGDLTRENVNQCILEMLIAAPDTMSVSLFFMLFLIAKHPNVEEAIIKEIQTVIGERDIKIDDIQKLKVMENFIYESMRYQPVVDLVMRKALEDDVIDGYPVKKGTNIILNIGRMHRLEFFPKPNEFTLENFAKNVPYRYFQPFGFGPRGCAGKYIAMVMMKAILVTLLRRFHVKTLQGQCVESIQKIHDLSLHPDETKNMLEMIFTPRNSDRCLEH
Estrogen receptor (Homo sapiens), sequence (P03372 whole entry, looked up): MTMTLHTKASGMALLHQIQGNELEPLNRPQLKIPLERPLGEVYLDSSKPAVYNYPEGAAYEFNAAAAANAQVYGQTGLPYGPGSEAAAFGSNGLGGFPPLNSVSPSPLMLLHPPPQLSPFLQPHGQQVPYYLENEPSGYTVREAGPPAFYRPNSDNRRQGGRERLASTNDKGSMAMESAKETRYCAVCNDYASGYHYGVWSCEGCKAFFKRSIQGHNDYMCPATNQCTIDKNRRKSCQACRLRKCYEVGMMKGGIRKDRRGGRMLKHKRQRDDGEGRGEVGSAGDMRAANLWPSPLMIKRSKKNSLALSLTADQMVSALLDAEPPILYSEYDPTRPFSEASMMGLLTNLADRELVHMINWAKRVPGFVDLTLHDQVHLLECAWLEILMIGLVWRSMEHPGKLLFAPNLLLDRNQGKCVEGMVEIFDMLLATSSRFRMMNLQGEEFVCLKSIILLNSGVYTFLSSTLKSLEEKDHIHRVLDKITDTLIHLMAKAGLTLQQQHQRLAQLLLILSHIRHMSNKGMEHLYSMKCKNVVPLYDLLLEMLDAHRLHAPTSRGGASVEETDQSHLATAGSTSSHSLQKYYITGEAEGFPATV
Peroxisome proliferator-activated receptor gamma (Homo sapiens), sequence (P37231 whole entry, looked up): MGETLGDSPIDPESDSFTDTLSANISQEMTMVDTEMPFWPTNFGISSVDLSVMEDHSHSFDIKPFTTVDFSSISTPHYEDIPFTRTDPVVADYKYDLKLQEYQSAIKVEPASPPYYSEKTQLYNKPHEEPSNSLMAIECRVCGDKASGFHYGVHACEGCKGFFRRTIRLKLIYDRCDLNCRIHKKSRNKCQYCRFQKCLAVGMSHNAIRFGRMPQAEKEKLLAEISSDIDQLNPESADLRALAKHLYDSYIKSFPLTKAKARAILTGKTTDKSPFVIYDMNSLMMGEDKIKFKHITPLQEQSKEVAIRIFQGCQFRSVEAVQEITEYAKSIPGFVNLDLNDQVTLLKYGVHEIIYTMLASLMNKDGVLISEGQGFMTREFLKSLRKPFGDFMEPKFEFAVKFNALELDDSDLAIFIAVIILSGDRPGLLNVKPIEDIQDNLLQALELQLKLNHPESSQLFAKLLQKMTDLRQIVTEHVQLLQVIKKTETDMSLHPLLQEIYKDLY
Aryl hydrocarbon receptor (Homo sapiens), sequence (P35869 whole entry, looked up): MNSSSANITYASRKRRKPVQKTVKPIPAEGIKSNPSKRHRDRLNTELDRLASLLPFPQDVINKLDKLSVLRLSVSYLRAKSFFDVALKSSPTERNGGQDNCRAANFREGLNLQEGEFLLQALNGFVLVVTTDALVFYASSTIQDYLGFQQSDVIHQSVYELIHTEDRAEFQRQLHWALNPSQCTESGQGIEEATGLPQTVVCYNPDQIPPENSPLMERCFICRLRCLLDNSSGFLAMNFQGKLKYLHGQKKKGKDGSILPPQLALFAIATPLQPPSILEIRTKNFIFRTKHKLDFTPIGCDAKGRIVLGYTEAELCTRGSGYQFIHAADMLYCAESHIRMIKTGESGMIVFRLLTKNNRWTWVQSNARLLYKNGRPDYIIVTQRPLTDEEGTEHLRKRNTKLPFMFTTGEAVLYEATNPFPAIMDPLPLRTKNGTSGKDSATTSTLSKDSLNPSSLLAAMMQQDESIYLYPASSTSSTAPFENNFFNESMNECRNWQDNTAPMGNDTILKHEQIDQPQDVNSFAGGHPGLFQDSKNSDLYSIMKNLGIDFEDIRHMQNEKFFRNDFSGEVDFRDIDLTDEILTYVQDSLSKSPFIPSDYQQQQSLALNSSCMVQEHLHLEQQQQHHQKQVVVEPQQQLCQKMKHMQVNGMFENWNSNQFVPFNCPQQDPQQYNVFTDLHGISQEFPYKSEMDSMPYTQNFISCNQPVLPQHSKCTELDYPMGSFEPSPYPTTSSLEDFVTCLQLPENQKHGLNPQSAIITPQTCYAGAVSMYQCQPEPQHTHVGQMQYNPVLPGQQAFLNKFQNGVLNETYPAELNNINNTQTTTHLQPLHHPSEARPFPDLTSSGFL

On to `O=C(O)c1nc(Cl)ccc1Cl`, for which the Potency entry in test [1], in test [2], in [3], in [4], in test [5] and in [6] was “inactive” in each case. The Potency entry in [7], in [8], in [9], in test [10], in test [12] and in test [13] was “inactive” throughout. For the same compound, the Potency entry in test [14], in test [15] and in test [17] was “inactive” in each case. In test [11], the Potency was 22.4 µM (active) and inactive. Besides, the call in test [16] was inactive.
With `OCCOc1ccccc1`, the Potency entry in [1], in [2], in [3], in test [4], in test [5] and in test [6] was “inactive” in each case. Further, the Potency entry in test [7], in test [8], in test [9], in test [10], in test [11] and in test [12] was “inactive” throughout. Further, the Potency result in test [19], in test [13], in test [14], in test [15] and in test [17] was “inactive” in each case. Further, the result in test [18], in test [16] and in test [20] was inactive.
Turning to `O=[N+]([O-])c1ccccc1O`, the Potency entry in test [1], in test [2], in test [3], in [5], in [8] and in test [9] was “inactive” each time. The Potency result in [10], in test [11], in test [12], in [13], in test [14] and in test [15] was “inactive” in each case. The Potency result in [17] was “inactive”. The compound was classed as inactive in test [18] and in test [16].
In the case of `C1CCC(NC2CCCCC2)CC1`, the Potency entry in test [1], in test [2], in [3], in test [4], in [5] and in [6] was “inactive” throughout. Moreover, the Potency result in test [7], in [8], in test [9], in test [10], in test [11] and in test [12] was “inactive” each time. The Potency result in test [19], in test [13], in test [14], in test [15] and in test [17] was “inactive” each time. For the same compound, the call in test [18], in test [16] and in test [20] was inactive.
As to `CCOP(=S)(OCC)Oc1ccc2c(C)c(Cl)c(=O)oc2c1`, the Potency entry in test [1], in [2], in [3], in test [5], in test [8] and in test [9] was “inactive” each time. The Potency result in [10], in [12], in [13], in [14], in [15] and in test [17] was “inactive” in each case. Further, the Potency in test [11] is 596 nM (active) and 98 nM (active). Also, the compound was classed as inactive in test [18], in test [16] and in [20].
Take `CC(=O)[O][Hg][c]1ccccc1`: the Potency was 596 nM (active) and 241 nM (active) and 386 nM (active) in test [1]; 422 nM (active) and 215 nM (active) and 217 nM (active) in [2]; 6.16 µM [inconclusive] (active) in test [4]; 5.35 µM (active) and 2.43 µM (active) and 5.49 µM (active) in [5]; 26.8 µM [inconclusive] (active) and 34.4 µM [inconclusive] (active) and 1.1 µM [fluorescent] (active) in [6]; 2.98 µM (active) and 3.04 µM (active) and 4.33 µM (active) in test [8]. Besides, the Potency in [9] is 3.35 µM (active) and 1.36 µM (active) and 686 nM (active); in test [10], 5.31 µM (active) and 1.36 µM (active) and 770 nM (active); in test [12], 9.44 µM (active) and 4.29 µM (active) and 4.86 µM (active); in [14] it was 762 nM (active) and 433 nM (active) and 1.19 µM (active); in [15], 1.22 µM (active) and 1.1 µM (active) and 2.11 µM (active); in test [17] it was 611 nM (active) and 977 nM (active) and 2.98 µM (active). The Potency result in test [3] and in [11] was “inactive” throughout.
